“And” between values parts separate entries of the source, which are not always exact repeats. Identical values can stand only once. In all, about 5,500 compounds went through this assay and about 2,000 (36%) were called active. Another 18% or so got no clear call; they are omitted. Cut-off read from the data, not from the text of the source: active = normalized growth mostly below about 0.91 (no sharp cut-off); inconclusive = no clear call, values can overlap the other calls; inactive = mostly above about 0.92. This is one part of the list.
Test: chemical genetic growth profiling, strain panel (AID 1159580);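 note: tested at 20 µM; growth read once vehicle control cultures reached saturation at 30 °C; 1 = growth at the plate median or of vehicle wells; lower values mean less growth of the strain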
Conditions: S. cerevisiae deletion strains, growth OD

Measured: normalized growth

COc1ccc([C@H]2COc3c(ccc(O)c3OC)C2)c(OC)c1O
inactive: locus YAL021C, strain ccr4, active compounds read low 0.984 | locus YAL026C, strain drs2, active compounds read low 0.975 | locus YAL030W, strain snc1, active compounds read low 0.992 | locus YBL061C, strain skt5, active compounds read low 0.989 | locus YBR009C, strain hhf1, active compounds read low 0.976 | locus YBR021W, strain FUR4, active compounds read low 1.11 | locus YBR023C, strain chs3, active compounds read low 0.985 | locus YBR171W, strain sec66, active compounds read low 0.969 | locus YBR229C, strain ROT2, active compounds read low 0.947 | locus YBR231C, strain swc5, active compounds read low 0.988 | locus YBR279W, strain paf1, active compounds read low 0.984 | locus YCL011C, strain gbp2, active compounds read low 0.972 | locus YCL016C, strain dcc1, active compounds read low 0.989 | locus YCL029C, strain bik1, active compounds read low 0.993 | locus YCL061C, strain MRC1, active compounds read low 0.968 | locus YCL069W, strain vba3, active compounds read low 0.988 | locus YCR088W, strain abp1, active compounds read low 0.984 | locus YDL005C, strain med2, active compounds read low 0.975 | locus YDL035C, strain GPR1, active compounds read low 0.998 | locus YDL040C, strain nat1, active compounds read low 0.991 | locus YDL074C, strain BRE1, active compounds read low 1.02 | locus YDL101C, strain DUN1, active compounds read low 0.978 | locus YDL185W, strain tfp1, active compounds read low 0.946 | locus YDL192W, strain arf1, active compounds read low 0.971 | locus YDR001C, strain nth1, active compounds read low 0.986 | locus YDR069C, strain doa4, active compounds read low 0.979 | locus YDR101C, strain arx1, active compounds read low 0.969 | locus YDR159W, strain sac3, active compounds read low 0.974 | locus YDR162C, strain NBP2, active compounds read low 0.943 | locus YDR195W, strain ref2 1 | locus YDR297W, strain sur2, active compounds read low 0.98 | locus YDR318W, strain mcm21, active compounds read low 0.986 | locus YDR334W, strain swr1, active compounds read low 0.962 | locus YDR335W, strain msn5, active compounds read low 0.98 | locus YDR388W, active compounds read low 0.995 | locus YDR392W, strain spt3, active compounds read low 0.926 | locus YDR502C, strain sam2, active compounds read low 0.977 | locus YEL003W, strain gim4, active compounds read low 0.976 | locus YEL037C, strain rad23, active compounds read low 0.992 | locus YEL061C, strain CIN8 (second series), active compounds read low 0.973 | locus YEL061C, strain CIN8, active compounds read low 0.985 | locus YER015W, strain faa2, active compounds read low 0.989 | locus YER016W, strain bim1, active compounds read low 0.983 | locus YER110C, active compounds read low 0.962 | locus YER111C, strain swi4, active compounds read low 0.983 | locus YER155C, strain BEM2 (second series), active compounds read low 0.988 | locus YER155C, strain BEM2, active compounds read low 1.01 | locus YER167W, strain BCK2, active compounds read low 1 | locus YFR010W, strain ubp6, active compounds read low 0.957 | locus YGL078C, strain dbp3, active compounds read low 0.978 | locus YGL086W, strain mad1, active compounds read low 0.994 | locus YGL167C, strain pmr1, active compounds read low 0.981 | locus YGL173C, strain kem1, active compounds read low 0.977 | locus YGL227W, strain vid30, active compounds read low 0.988 | locus YGL240W, strain doc1, active compounds read low 0.978 | locus YGL248W, strain PDE1, active compounds read low 0.985 | locus YGL253W, strain hxk2, active compounds read low 0.997 | locus YGR078C, strain PAC10, active compounds read low 0.989 | locus YGR135W, strain pre9, active compounds read low 0.986 | locus YGR229C, strain SMI1, active compounds read low 0.987 | locus YGR252W, strain gcn5, active compounds read low 1.03 | locus YHR013C, strain ard1, active compounds read low 0.978 | locus YHR027C, strain rpn1, active compounds read low 0.978 | locus YHR030C, strain SLT2, active compounds read low 1 | locus YHR079C, strain IRE1 (second series), active compounds read low 0.997 | locus YHR079C, strain IRE1, active compounds read low 1.02 | locus YHR094C, strain hxt1, active compounds read low 0.98 | locus YHR129C, strain ARP1, active compounds read low 1.01 | locus YHR142W, strain chs7, active compounds read low 0.968 | locus YHR200W, strain rpn10, active compounds read low 0.967 | locus YIL066C, strain RNR3, active compounds read low 0.975 | locus YIL073C, strain SPO22, active compounds read low 0.924 | locus YIL125W, strain kgd1, active compounds read low 0.987 | locus YIR030C, strain dcg1, active compounds read low 1 | locus YJL092W, strain hpr5, active compounds read low 0.977 | locus YJL095W, strain BCK1 (second series), active compounds read low 0.995 | locus YJL095W, strain BCK1, active compounds read low 0.98 and 1.03 | locus YJL115W, strain asf1, active compounds read low 0.967 | locus YJL129C, strain trk1, active compounds read low 0.977 | locus YJL134W, strain LCB3, active compounds read low 0.994 | locus YJL154C, strain vps35, active compounds read low 0.983 | locus YJL164C, strain tpk1, active compounds read low 0.967 | locus YJL166W, strain qcr8, active compounds read low 0.993 | locus YJL168C, strain set2, active compounds read low 0.989 | locus YJL187C, strain SWE1 (second series), active compounds read low 0.981 | locus YJL187C, strain SWE1, active compounds read low 0.991 | locus YJR043C, strain POL32, active compounds read low 0.987 | locus YJR066W, strain TOR1, active compounds read low 1.01 | locus YJR075W, strain HOC1, active compounds read low 0.969 | locus YKL009W, strain mrt4, active compounds read low 0.977 | locus YKL068W, active compounds read low 0.973 | locus YKL085W, strain MDH1 (second series), active compounds read low 0.974 | locus YKL085W, strain MDH1, active compounds read low 0.974 | locus YKL160W, strain elf1, active compounds read low 0.986 | locus YKL190W, strain CNB1, active compounds read low 0.991 | locus YKR001C, strain vps1, active compounds read low 1 | locus YKR026C, strain gcn3, active compounds read low 0.982 | locus YKR091W, strain srl3, active compounds read low 0.992 | locus YLL001W, strain dnm1, active compounds read low 0.978 | locus YLL026W, active compounds read low 0.994 | locus YLL041C, strain sdh2, active compounds read low 0.98 | locus YLR027C, strain aat2, active compounds read low 1 | locus YLR039C, strain RIC1, active compounds read low 0.953 | locus YLR058C, strain SHM2, active compounds read low 0.98 | locus YLR102C, strain apc9, active compounds read low 0.997 | locus YLR113W, strain HOG1, active compounds read low 0.969 | locus YLR221C, strain rsa3, active compounds read low 0.993 | locus YLR258W, strain gsy2, active compounds read low 0.992 | locus YLR262C, strain YPT6 (second series), active compounds read low 0.912 | locus YLR262C, strain YPT6, active compounds read low 0.939 | locus YLR268W, strain sec22, active compounds read low 0.99 | locus YLR320W, strain mms22, active compounds read low 0.987 | locus YLR330W, strain CHS5, active compounds read low 1 | locus YLR342W, strain FKS1 (second series), active compounds read low 1.05 | locus YLR342W, strain FKS1, active compounds read low 0.989 | locus YLR357W, strain rsc2, active compounds read low 0.978 | locus YLR370C, strain arc18, active compounds read low 0.977 | locus YLR371W, strain rom2, active compounds read low 0.994 | locus YLR384C, strain iki3, active compounds read low 0.995 | locus YLR418C, strain cdc73, active compounds read low 1 | locus YML016C, strain PPZ1, active compounds read low 0.995 | locus YML032C, strain rad52, active compounds read low 0.993 | locus YML120C, strain ndi1, active compounds read low 0.979 | locus YML124C, strain tub3, active compounds read low 0.974 | locus YMR058W, strain fet3, active compounds read low 0.97 | locus YMR078C, strain ctf18, active compounds read low 0.99 | locus YMR125W, strain sto1, active compounds read low 0.979 | locus YMR129W, active compounds read low 0.977 | locus YMR205C, strain PFK2, active compounds read low 0.978 | locus YMR223W, strain ubp8, active compounds read low 0.972 | locus YMR231W, strain pep5, active compounds read low 0.996 | locus YMR307W, strain GAS1, active compounds read low 1.09 | locus YNL067W, strain RPL9B, active compounds read low 0.996 | locus YNL071W, strain lat1, active compounds read low 0.982 | locus YNL183C, strain NPR1, active compounds read low 0.974 | locus YNL209W, strain ssb2, active compounds read low 0.987 | locus YNL233W, strain BNI4, active compounds read low 0.996 | locus YNL248C, strain rpa49, active compounds read low 0.977 | locus YNL250W, strain rad50, active compounds read low 0.968 | locus YNL271C, strain bni1, active compounds read low 0.979 | locus YNL298W, strain CLA4, active compounds read low 0.975 | locus YNL307C, strain MCK1, active compounds read low 0.986 | locus YNL322C, strain KRE1 (second series), active compounds read low 0.991 | locus YNR049C, strain mso1, active compounds read low 0.995 | locus YNR052C, strain pop2, active compounds read low 0.996 | locus YOL006C, strain TOP1, active compounds read low 1.1 | locus YOL012C, strain htz1 0.955 | locus YOL147C, strain pex11, active compounds read low 0.995 | locus YOR001W, strain rrp6, active compounds read low 0.986 | locus YOR061W, strain CKA2, active compounds read low 0.966 | locus YOR069W, strain VPS5, active compounds read low 0.999 | locus YOR070C, strain gyp1, active compounds read low 0.988 | locus YOR080W, strain dia2, active compounds read low 0.988 | locus YOR083W, strain WHI5, active compounds read low 0.985 | locus YOR106W, strain vam3, active compounds read low 0.976 | locus YOR136W, strain idh2, active compounds read low 0.978 | locus YOR144C, strain elg1, active compounds read low 0.983 | locus YOR184W, strain ser1, active compounds read low 0.956 | locus YOR231W, strain MKK1, active compounds read low 1.03 | locus YOR265W, strain rbl2, active compounds read low 0.994 | locus YOR270C, strain vph1, active compounds read low 0.933 | locus YOR290C, strain snf2, active compounds read low 0.966 | locus YOR316C, strain cot1, active compounds read low 0.981 | locus YPL051W, strain arl3, active compounds read low 0.995 | locus YPL055C, strain LGE1, active compounds read low 1.01 | locus YPL078C, strain atp4, active compounds read low 0.986 | locus YPL106C, strain sse1, active compounds read low 0.989 | locus YPL240C, strain hsp82, active compounds read low 0.963 | locus YPL241C, strain CIN2, active compounds read low 0.958 | locus YPL256C, strain CLN2, active compounds read low 1.03 | locus YPR119W, strain clb2, active compounds read low 0.978 | locus YPR141C, strain kar3, active compounds read low 0.979 | locus YPR163C, strain tif3, active compounds read low 0.981 | locus YPR167C, strain met16, active compounds read low 1 | strain wtn01, active compounds read low 0.981
active: locus YDR137W, strain rgp1, active compounds read low 0.828

Reference: PubChem BioAssay AID1159580 (chemical genetic matrix, 2015)
